Data taken from PubChem BioAssay AID1209 (Sanford-Burnham Center for Chemical Genomics, 2008).
The whole screen tested about 190,000 compounds, of which about 810 (0.43%) were called active. The entries come from a sample that favours actives as a whole. A number with no mark means an inactive call. Cut-off read from the data, not from the text of the source: active = inhibition above about 50%; inactive = the rest.

molecular target: Mannose-6-phosphate isomerase (Homo sapiens) (UniProt P34949); assay: MPI enzyme activity inhibition – biochemical, fluorescence intensity, coupled assay, primary screen (AID 1209); details: purified PMI enzyme, at 20 µM, hits give high values;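 note: plate controls were DMSO vehicle for no effect and wells lacking substrate for full effect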
Sequence (P34949 whole entry, looked up): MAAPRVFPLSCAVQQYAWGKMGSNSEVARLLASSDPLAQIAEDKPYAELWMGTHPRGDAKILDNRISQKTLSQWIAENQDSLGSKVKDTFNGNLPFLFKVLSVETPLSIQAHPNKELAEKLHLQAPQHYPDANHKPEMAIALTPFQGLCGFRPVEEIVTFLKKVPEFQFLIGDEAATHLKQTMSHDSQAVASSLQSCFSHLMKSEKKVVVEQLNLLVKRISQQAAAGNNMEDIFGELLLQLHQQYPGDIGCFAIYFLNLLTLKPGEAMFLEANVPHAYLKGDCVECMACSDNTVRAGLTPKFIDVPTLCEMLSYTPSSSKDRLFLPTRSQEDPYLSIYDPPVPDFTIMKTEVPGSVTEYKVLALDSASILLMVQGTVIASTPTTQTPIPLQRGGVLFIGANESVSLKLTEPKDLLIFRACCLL

SMILES | inhibition
COC(=O)[C@@]1(Cc2ccc(F)cc2)[C@H]2c3cc(C(=O)N4CCCC4)n(CCO)c3C[C@H]2CN1C(=O)c1ccccc1 | 1.6%
CC(C)[C@H](NC(=O)c1ccccc1)C(=O)OCC(=O)N1CC(=O)Nc2ccccc21 | 14.2%
O=C(O)c1cc2c(ccc3ccccc32)o1 | 4.1%
O=C(COc1ccccc1-c1ccccc1)N/N=C/c1ccc2ccccc2c1 | 8.9%
CC1CC1C(=O)Nc1cc(S(=O)(=O)N2CCOCC2)ccc1N1CCCC1 (centres undefined) | -3.9%
CCN(CC)C(=S)SC1=CCS(=O)(=O)C1 | 102% (active)
COC(=O)c1ccccc1NC(=O)COC(=O)/C=C/c1ccco1 | -15%
O=C(NCc1cccnc1)NC1(C(F)(F)F)Oc2ccc(Cl)cc2O1 (centres undefined) | 22.4%
CCOC(=O)C1=C(C)N(C)C(=O)NC1c1c(C)nn(-c2ccc(C)cc2)c1Cl (centres undefined) | -6.5%
COc1ccc(-n2nc(C(=O)NCC(=O)NCc3ccco3)c3ccccc3c2=O)cc1 | 0.1%
O=C1CCCN2N=C(SCC(=O)Nc3nccs3)SC2=N1 | -3.6%
CC(=O)Nc1nc(SCCCc2ccccc2)n[nH]1 | -3.1%
Cc1cc(N)n(-c2ccccc2C)n1 | 11.2%
Oc1cccc(/C=N/NC(=S)Nc2cccnc2)c1O | 55.6% (active)
Fc1ccc2nc(N3CCCC3)sc2c1 | 8.5%
CCOc1cc(CNc2ccc(S(N)(=O)=O)cc2)cc(Cl)c1OC | 3%
COCc1cc(C)nc(N2CCNCC2)c1C#N | -0.4%
CCOC(=O)c1c(NC(=O)CN(C)C)sc(C(=O)N(CC)CC)c1C | 8.3%
CCCNC(=O)c1ccccc1NC(=O)c1ccccc1SC | 0.3%
CCOC(=O)C1=C(C)NC(=O)CC1c1cc2c(cc1Br)OCO2 (centres undefined) | 1.2%
O=C1CCC/C1=C/Nc1ccc2c(c1)OCO2 | 26.9%
O=c1[nH]c2cc3c(cc2cc1CN(CCCO)C(=S)NCc1ccco1)OCO3 | 11.2%
CCN1CCN(S(=O)(=O)Cc2ccccc2)CC1 | -0.2%
Cc1ccc(Cl)cc1N1CCN(C(=O)CN2C(=O)c3cccc4cccc2c34)CC1 | 12.6%
N#CC1=C2SCN(Cc3ccco3)CN2C(=O)CC1c1c(F)cccc1Cl (centres undefined) | -3.1%
CC(C)(C)C(=O)CSc1nnc(Nc2ccccc2)s1 | 39.6%

SMILES | inhibition
CN(C)c1ccc(NC(=O)Cn2ncn3c(cc4ccccc43)c2=O)cc1 | 22.7%
CCS(=O)(=O)c1ccc2c(c1)N(S(=O)(=O)c1ccc(Cl)cc1)CC(C(=O)O)O2 (centres undefined) | -3.9%
O=C(CN1C(=O)c2ccccc2C1=O)Nc1cccc(S(=O)(=O)Nc2ccccc2Cl)c1 | 12.3%
CCOC(=O)c1c(C)n(C)c2cc(OCCN(CC)CC)ccc12 | 10.9%
COc1ccc(/C=C/C(=O)OCC(=O)Nc2c(C)cccc2C)cc1 | -7.6%
CCOC(=O)C1=C(C)NC2(O)c3ccccc3C(=O)C12O (centres undefined) | 12.1%
S=C(Nc1ccc(Cl)cc1)Nc1ccc2cn[nH]c2c1 | 23.6%
O=C(CCc1ccccc1)Nc1cc(C(=O)O)cc(C(=O)O)c1 | -2%
Cc1nnc(N/N=C/c2ccc(-c3ccccc3F)o2)n1N | -38.4%
O=C(O)CSc1ncccn1 | -18.2%
CCCC(=O)OCCNc1cc(SCCC(=O)OC)c2nonc2c1[N+](=O)[O-] | 81.2% (active)
NC1=NC(=O)/C(=C\c2ccc(O)c([N+](=O)[O-])c2)S1 | -3.7%
CCOC(=O)Cn1nc(C)c([N+](=O)[O-])c1C | -27.5%
O=C(Nc1nc2ccc(S(=O)(=O)N3CCCC3)cc2s1)C1CCCCC1 | 7.3%
Cn1c(=O)n(C)c2cc(S(=O)(=O)Nc3cc(Cl)ccc3O)ccc21 | 9.8%
COc1cc2c(C#N)c(N3CCOCC3)nc(N)c2c(N)n1 | 28.9%
O=C(O)CCCC(=O)Nc1ccc(OCc2nc3ccccc3s2)cc1 | 58.3% (active)
CCOC(=O)CC1C(=O)NCCN1C(=O)c1ccc(F)cc1F (centres undefined) | -8.1%
CS(=O)(=O)N(CC(=O)Nc1ccc(S(=O)(=O)N2CCCC2)cc1)c1ccccc1F | 2.4%
CCCNC(=O)COC(=O)c1ccccc1OCC(=O)Nc1ccc(Br)cc1 | -10.2%
CC(=O)C1=C(c2ccc(Br)cc2)C(=O)c2ccccc2C1=O | 80.3% (active)
CC(=O)NC1C(=O)N=C(SCC(=O)Nc2sc3c(c2C#N)CCCCCC3)NC1=O (centres undefined) | 66.1% (active)
CCOC(=O)Cc1csc(NC(=O)CC)n1 | -9.9%
Cc1ccc(CN2CCN(/N=C/c3cccnc3)CC2)cc1 | 17.9%
CCSc1nnc(-c2ccccc2SC)o1 | -75.6%
COc1ccc(NC(=S)Nc2ccc3nccnc3c2)cc1 | 83.8% (active)

SMILES | inhibition
CCCCCn1c(SCC(=O)OC)nc2c1c(=O)[nH]c(=O)n2C | 0.2%
CC(=O)Nc1ccc(NC(=S)Nc2ccc(F)cc2)cc1 | 3.2%
O=C(Nc1nnc(COc2ccc(Cl)cc2)s1)c1ccco1 | 62.4% (active)
NS(=O)(=O)c1ccc(CCNC(=O)c2ccc3nc4ccc(Cl)cc4c(=O)n3c2)cc1 | -11.6%
Cc1cc(O)cc(O[C@H]2OC(CO)[C@H](O)[C@@H](O)[C@H]2O)c1 (some centres undefined) | 1.9%
CC(=O)N(Cc1ccc(Br)cc1)c1cccc(C)c1C | 5.3%
COCCCNC(=S)N/N=C/c1ccc(N(C)C)cc1 | 1%
CN1C(=S)SC(N(O)C(=O)Nc2cccc3ccccc23)C1(C)C (centres undefined) | 37.9%
NC(=S)N/N=C\c1c2ccccc2cc2ccccc12 | -64.6%
COc1ccc(N2CCC(CNC(=S)Nc3cccc(C)c3)C2)cc1 (centres undefined) | 44.7%
CCN(CC)c1ccc(NC(=O)c2ccccc2Br)cc1S(=O)(=O)Nc1ccccc1OC | 63.9% (active)
Cc1ccc(OCC(=O)N/N=C/c2ccco2)cc1 | -1.5%
C/C(=N\NC(=O)c1nn(C)c(C)c1Br)c1cccc(NC(=O)c2ccc(F)cc2)c1 | 50.8% (active)
COC(=O)c1ccc(NC(=O)CSc2n[nH]c(-c3ccncc3)n2)cc1 | 11.1%
N#Cc1cc(-c2ccccc2)c[nH]c1=O | 6.1%
CCCCc1nc2c(=O)[nH]c3ccccc3c2o1 | 0.8%
Cc1ccc(-n2[nH]c(C)c(C=Nc3ccc4[nH]c(=O)[nH]c4c3)c2=O)cc1 | 16.2%
NCc1oc(-c2ccccc2)cc1C(=O)O | -55.4%
Cc1ccc(C2CC(c3ccccc3)=NN2C(=S)Nc2ccccc2)o1 (centres undefined) | 53% (active)
FC(F)(F)c1ccc2c(c1)n(Cc1ccccc1)c1[n+]2CCCCC1 | 63.9% (active)
CCOC(=O)C1CCN(C(=O)COc2ccc(Cl)cc2)CC1 | 0.2%
CSC1=N/C(=C\c2ccc(C)s2)C(=O)S1 | 7%
COC(=O)/C=c1/sc2nc3ccccc3n2c1=O | 75.6% (active)
O=[N+]([O-])c1cc2c(cc1C=Nc1ccccc1)OCO2 | 55.1% (active)
COc1cc2c(C#N)c(N3CCN(C)CC3)nc(N)c2c(N)n1 | 42.5%
CC1=C(C(=O)Nc2ccccc2)C(c2cccc([N+](=O)[O-])c2)Nc2nc3ccccc3n21 (centres undefined) | 6.9%

SMILES | inhibition
CN(C)c1ncccc1-c1nc2ccccc2s1 | -2.6%
COc1ccc(-c2[nH]c3ccccc3c2SCCNC(=O)c2ccccc2)cc1 | 7.4%
O=C(Nc1ccc(N2CCCCCC2)cc1)c1ccccc1Cl | 21.5%
OCCC1CN(Cc2cnc(-c3cccc4ccccc34)nc2)CCN1C1CCCCC1 (centres undefined) | 13.3%
O=C(Nc1ncc(Cl)cc1Cl)c1c(F)cccc1Cl | -15.8%
CC1=NN(c2ccccc2)C(=O)/C1=C/C=C/c1ccc(N(C)C)cc1 | 14.6%
CCN1C(=O)c2cccc3c(S(=O)(=O)Nc4ccccc4)ccc1c23 | -1%
COC(=O)C1=C(C)NC(C)=C(C(=O)OC)C1c1ccccc1[N+](=O)[O-] | 83.1% (active)
CCC(c1c(C)n(C)n(-c2ccccc2)c1=O)c1c(C)n(C)n(-c2ccccc2)c1=O | -4.4%
COCCNC(=O)NC1(C(F)(F)F)Oc2ccc(Cl)cc2O1 (centres undefined) | 22.5%
O=C(NC1CCSC1=O)C1CCCCC1 (centres undefined) | -2.2%
COc1ccc(NC(=S)Nc2ccc3nsnc3c2)cc1 | 64.2% (active)
CCN(CC)c1ccc(/C=N/Nc2nc3ccccc3[nH]2)c(O)c1 | 29.1%
NNC(=O)c1cc(O)c(O)c(O)c1 | 51.2% (active)
CCOC(=O)N1CCN(Cc2ccc(O)c3ncccc23)CC1 | 59.9% (active)
CCOC(=O)c1c(C2COc3ccccc3O2)csc1N (centres undefined) | 19.8%
Cc1ccc(C(=O)NCc2ccccc2)c(F)c1F | 5.5%
CC(Nc1ccc2c(c1)OCCO2)C(=O)N1CCc2ccccc21 (centres undefined) | 6.4%
O=C(COC(=O)c1ccc(Br)cc1)NCc1ccc(F)cc1 | -1.2%
O=c1c(O[C@@H]2O[C@H](CO)[C@H](O)[C@H](O)[C@H]2O)c(-c2ccc(O)c(O)c2)oc2cc(O)cc(O)c12 | 61.3% (active)
COc1cc2c(cc1OC)C1=C(C#N)CN(CC(=O)O)CN1CC2 | 70.5% (active)
Cc1c([N+](=O)[O-])ccc(S(=O)(=O)N2CCC(C(N)=O)CC2)c1C | 10.6%
Cc1ccc(C(=O)OCC(=O)Nc2sc3c(c2C#N)CCCC3)cc1NC(=O)c1ccco1 | 1.3%
CCN(CCn1cccn1)C(=O)c1cc(COc2c(F)cccc2F)on1 | 5.3%
O=C(Nc1ccc(Cl)cc1)NC1CCCc2ccccc21 (centres undefined) | 2.6%
CCOc1ccccc1N1CCN(c2nc(N)c(C#N)c(CC#N)c2C#N)CC1 | 12.6%
